Our source for the Potency and activity change, negative = cytotoxicity values is PubChem BioAssay (Tox21).

This assay is described as follows: p53 small molecule agonists, cell-based qHTS assay with human liver microsomes: qHTS cell viability counter screen (AID 1963579). Further: nearly all actives have a fitted effect of over 45% in size. In outline:
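Cytotoxicity counter screen: p53RE-bla, 4,000 cells/well; 5 h settle, 37 C/5% CO2; cpd + HLM 0.5 mg/mL + NADPH 0.5 mg/mL (final); 16 h, 37 C; CellTiter-Glo, 30 min RT, luminescence.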

Inconclusive results are not listed. Entries that show only a call come without a potency. Values without a mark were called inactive. Activity calls are given as the source filed them. The call rests on the fitted dose curve.

Consider `Oc1cc(O)c(Cl)cc1Cl`, for which the Potency entry was “inactive”.

With `C=CC1CO1` (stereo unspecified), the Potency entry was “inactive”.

Regarding `CC(C)(O)C(=O)c1ccccc1`, the Potency entry was “inactive”.

Take `O=[N+]([O-])c1c(Cl)cc(Cl)cc1Cl`: the Potency entry was “inactive”.

Regarding `Cc1ccccc1CCO`, the Potency entry is “inactive”.

In the case of `CO[Si](C)(OC)c1ccccc1`, the Potency entry was “inactive”.

As to `CC(CC(C#N)(c1ccccc1)C(C)C)N(C)C` (stereo unspecified), the Potency result is “inactive”.

With `Oc1ccccc1Cc1ccccc1O`, the Potency result was “inactive”.

Turning to `CCCCC(CC)CN` (stereo unspecified), the Potency entry was “inactive”.

Regarding `Cc1ccc(=O)n(-c2ccccc2)c1`, the Potency result was “inactive”.

For the compound `COC(C)(OC)OC`, the Potency result is “inactive”.

Turning to `CCCCCCC/C=C/C=O`, the Potency entry is “inactive”.

As for `CC(c1cc(C(C)(C)C)cc(C(C)(C)C)c1O)c1cc(C(C)(C)C)cc(C(C)(C)C)c1O`, the Potency entry is “inactive”.

Take `Cc1cc(CC(=O)O)c(C)n1-c1ccc(Cl)cc1`: the Potency result was “inactive”.

For `CCOc1cc(N)c(Cl)cc1C(=O)NCC1CN(Cc2ccc(F)cc2)CCO1` (stereo unspecified), the Potency result is “inactive”.

`CCCC(=O)OCCC(C)C`: the Potency entry is “inactive”.

Turning to `C[C@@H]1O[C@@H](O[C@@H]2[C@@H](O)[C@H](OCCc3ccc(O)c(O)c3)O[C@H](CO[C@@H]3O[C@H](CO)[C@@H](O)[C@H](O)[C@H]3O)[C@H]2OC(=O)/C=C/c2ccc(O)c(O)c2)[C@H](O)[C@H](O)[C@H]1O`, the Potency entry was “inactive”.

In the case of `Nc1ccc(C(=O)OCC(O)CO)cc1` (stereo unspecified), the Potency entry was “inactive”.

In the case of `C[C@]12CCC(=O)C=C1CC[C@@H]1[C@@H]2CC[C@@]2(C)[C@H]1CC[C@]2(O)C(=O)CO`, the Potency entry is “inactive”.

With `O=C(O)c1ccccc1NCCc1ccccc1`, the Potency result is “inactive”.

Take `CCCC(C)C(=O)OCC` (stereo unspecified): the Potency result is “inactive”.

On to `O=C(Nc1ccc2c(O)c(N=Nc3ccc(N=Nc4ccc(S(=O)(=O)O)cc4)cc3)c(S(=O)(=O)O)cc2c1)c1ccccc1`, for which the Potency entry is “inactive”.

For `O=S1(=O)c2cccc3cccc(c23)N1CCCN1CCN(c2ccc(F)cc2)CC1`, the Potency entry was “inactive”.

For `CN1CCN(c2cc3c(cc2F)c(=O)c(C(=O)O)cn3-c2ccc(F)cc2)CC1`, the Potency result is “inactive”.

With `OC(CCCN1CCCCC1)(c1ccccc1)c1ccccc1`, the Potency entry is “inactive”.

In the case of `CCCCCCCCC(C)=O`, the Potency entry is “inactive”.

Regarding `CC(=O)[C@H]1CC[C@H]2[C@@H]3C=CC4=CC(=O)CC[C@@]4(C)[C@@H]3CC[C@]12C`, the Potency entry was “inactive”.

For the compound `CN1CCCN=C1COC(=O)C(O)(c1ccccc1)C1CCCCC1` (stereo unspecified), the Potency result is “inactive”.

Turning to `COc1ccc2nc(SCc3ncc(C)c(OC)c3C)[nH]c2c1`, the Potency entry is “inactive”.

Regarding `CC(C)=CC1CC(C)CCO1` (stereo unspecified), the Potency entry was “inactive”.

`CCC1C(=O)OCC1Cc1cncn1C` (stereo unspecified): the Potency result was “inactive”.

`O=C(Nc1cccc(C2=NCCN2)c1)Nc1cccc(C2=NCCN2)c1`: the activity change, negative = cytotoxicity was 1.91% [at 13.5 µM].

In the case of `COc1cc2[nH]c(=O)[nH]c(=O)c2cc1OC`, the Potency entry was “inactive”.

As to `CC[N+](C)(CC)CCOC(=O)C(O)(c1ccccc1)C1CCCCC1` (stereo unspecified), the Potency result was “inactive”.

For `CN1CCOC(c2ccccc2)c2ccccc2C1` (stereo unspecified), the Potency entry is “inactive”.

As to `NC(=O)c1ncn([C@@H]2O[C@H](CO)[C@@H](O)[C@H]2O)c1N`, the Potency result is “inactive”.

Turning to `OCC(O)[C@@H](O)[C@H](O)[C@H](O)CO[C@H]1O[C@H](CO)[C@@H](O)[C@H](O)[C@H]1O` (stereo partly specified), the Potency result is “inactive”.

As for `CCOC(=O)CC(=O)c1cc(F)c(Cl)nc1Cl`, the Potency result was “inactive”.

As for `O=C1c2ccccc2C(=O)C1c1nc2ccccc2c(Br)c1O`, the Potency result is “inactive”.

Regarding `N=c1ccn2c(n1)O[C@H]1[C@H](O)[C@@H](CO)O[C@H]12`, the Potency entry is “inactive”.

As for `CC(=O)CCc1ccc(O)cc1`, the Potency entry was “inactive”.

For the compound `C=C(C)CCCC(C)CCO` (stereo unspecified), the Potency entry was “inactive”.

With `CCCCCCCCCCCCCCCCC(=O)O`, the Potency result is “inactive”.

Consider `CC(=O)O[C@@H]1CC2CCC1(C)C2(C)C` (stereo partly specified), for which the Potency result is “inactive”.

On to `C[C@@H](CN1CC(=O)NC(=O)C1)N1CC(=O)NC(=O)C1`, for which the Potency entry is “inactive”.

As for `CN(C)C(=O)Nc1ccc(Oc2ccc(Cl)cc2)cc1`, the Potency entry is “inactive”.

Consider `CCN(CC)CCNc1ccc(CNC=O)c2sc3ccc(OC)cc3c(=O)c12`, for which the Potency entry is “inactive”.

As to `CCCC1CCC(=O)O1` (stereo unspecified), the Potency result is “inactive”.

Turning to `CCN(CC)CCSC(=O)C(c1ccccc1)c1ccccc1`, the Potency result is “inactive”.

Consider `[O]=[Bi]`, for which the activity change, negative = cytotoxicity was -5.49% [at 5.99 µM].

`CN1CCN(CCCN2c3ccccc3Sc3ccc(Cl)cc32)CC1`: the Potency result is “inactive”.
